Measurements from PubChem BioAssay AID686978 (National Center for Advancing Translational Sciences (NCATS), 2013).
The campaign covered roughly 420,000 compounds. About 64,000 (15%) were called active. About 27% were inconclusive and are not listed. Calls come from the whole dose curve; as a rule, active = well fitted inhibition curve with a large enough effect; inconclusive = small, poorly fitted or top-dose-only effect; inactive = flat fitted curve, though single readings scatter. A selection follows. A call without a number means that no potency is given here.

Experiment: qHTS for Inhibitors of human tyrosyl-DNA phosphodiesterase 1 (TDP1): qHTS in cells in absence of CPT; note: nearly all actives have a fitted effect of over 55% in size
Details: DT40 Tdp1-/- hTDP1 cells, no CPT, ATP luminescence, 48 h; activity change, negative = growth inhibition: at 46.2 µM (top of the series)
Procedure, shortened: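 Luminescent ATP content (CellTiter-Glo) served as the growth readout. Knockout chicken DT40 cells expressing human TDP1 were exposed to compounds without camptothecin for a minimum 48 hr at 37 °C.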
Potency is the fitted concentration of half-maximal effect.

Compound | Potency
Cc1nc2sc(C)c(C)n2c(=O)c1S(=O)(=O)NCCc1ccc(Cl)cc1 | inactive
COc1ccccc1C(C)NC(=O)Cc1ccsc1 (stereo not given) | inactive
COc1cccc(NC(=O)CN(C)C(=O)Cc2ccc(Cl)cc2Cl)c1 | inactive
COC(=O)CNC(=O)c1ccc(OC2CCN(C(=O)C3CC3)CC2)cc1 | inactive
O=C(Nc1nc2ccc(F)cc2s1)c1nc(SCc2ccccc2F)ncc1Cl | inactive
COc1ccc(C(=O)NCc2nnc(SCCOc3ccccc3)n2C)cc1 | 29.1 µM (active)
COc1ccccc1CCNC(=O)CN1C(=O)NC2(CCCC2)C1=O | inactive
CCCC(=O)C1CCN(Cc2ccccc2)CC1 | inactive
CSc1cc(C)[nH]c(=O)n1 | inactive
COc1ccccc1/C=C/C1=NC(=C\N(C)C)/C(=O)O1 | 20.6 µM (active)
COc1ccc(CC(=O)NC(C)CCc2ccccc2)cc1 (stereo not given) | inactive
O=C(Nc1ccc(C(=O)NCc2ccccc2Cl)cc1)C1=CSCCO1 | inactive
CN(Cc1ccccc1)C(=O)c1cn(C)c2ccc(S(=O)(=O)N(C)C3CCCCC3)cc2c1=O | inactive
COc1ccccc1-n1ccnc1SCC(=O)NC(C)(C)C | inactive
COc1ccc(/C(O)=C2\C(=O)C(=O)N(Cc3ccco3)C2c2ccc(OC)cc2OC)cc1 (stereo not given) | inactive
COC(=O)CNc1nc(Cl)nc(N2CCC(C)CC2)n1 | inactive
CCCN1C(=O)C(NC(C)=O)c2cc(OC)ccc21 (stereo not given) | 18.4 µM (active)
Cc1ccc(SCC(=O)Nc2ccc3c(c2)OCCO3)cc1 | inactive
O=C(NCc1ccccc1Cl)C1CCCN1S(=O)(=O)c1ccc(F)cc1 (stereo not given) | inactive
CCCc1c(C(=O)O)cnn1-c1ccc(Cl)cc1 | inactive
COc1ccc(C(=NN)c2ccc(OC)cc2)cc1 | inactive
CCC(=O)c1ccc(OCC(=O)Nc2ccc(N3CCCCC3)cc2)cc1 | 20.6 µM (active)

Compound | Potency
CC(C)(C)NC(=O)NC(=O)COC(=O)Cc1ccc(Cl)cc1Cl | inactive
Cc1ccc(S(=O)(=O)NCc2csc(C)n2)c(C)c1 | inactive
CCOc1ccc(S(=O)(=O)N(CC(=O)NCC(F)(F)F)Cc2ccco2)cc1 | inactive
O=C(OCc1cn(-c2ccc(Cl)c(Cl)c2)nn1)c1ccccc1Cl | inactive
Cc1cc(NC(=O)CSc2nnc(-c3ccc(Cl)s3)o2)no1 | 16.4 µM (active)
Cc1ccc(S(=O)(=O)N2CCN(S(=O)(=O)N3CCOCC3)CC2)cc1 | inactive
COc1cc(CN(C)Cc2nc3cc(C(F)(F)F)ccc3c(=O)[nH]2)ccc1OC(F)F | 18.4 µM (active)
CC(=O)Nc1cccc(NC(=O)CSc2nccn2Cc2ccc(F)cc2)c1 | inactive
Cc1ccc(NC(=O)C(CC(=O)O)C2CCCO2)c(C)c1 (stereo not given) | inactive
CCOc1cccc(C(=O)Nc2nnc(S(=O)(=O)N(C)c3ccc(C)cc3)s2)c1 | 23.1 µM (active)
CCN1C(=O)N[C@@H](c2ccccc2)[C@H](C(C)=O)[C@H]1C | inactive
CCc1ccc(C2C(C(=O)Nc3ccccc3)=C(C)Nc3c(C(=O)Nc4ccc(C)cc4)cnn32)cc1 (stereo not given) | 23.1 µM (active)
O=C(NCCC1CCCCN1S(=O)(=O)c1ccc(Cl)cc1)C(=O)NCc1ccco1 (stereo not given) | 14.6 µM (active)
O=C1NC2(CCCCC2)N=C1c1ccccc1 | inactive
c1ccc2c(c1)OCCOCCOCCO2 | inactive
Cc1ccc(N2C(=O)CC(Nc3cccc4ccccc34)C2=O)cc1 (stereo not given) | inactive
COCCNC(=O)c1onc(CSc2cccc(C)c2)c1C(=O)O | inactive
CC(=O)N1CCCc2cc(S(=O)(=O)N3CCC(C(=O)NC4CCCCC4)CC3)ccc21 | inactive
Cc1ccccc1-c1n[nH]c(=S)n1C | inactive
O=C(Nc1cccc(Br)c1)C1CC(=O)N(C2CCCC2)C1 (stereo not given) | inactive
CCCSc1ncccc1C(=O)O | inactive
NC(=O)c1ccc(-c2csnn2)cc1 | inactive

Compound | Potency
Cc1c(Cl)cccc1NC(=O)NCc1ccc(C)n1C | inactive
C=CCn1c(SCC(N)=O)nnc1-c1cc2c(s1)CCC(CC)C2 (stereo not given) | inactive
Cc1ccc(C)c(NC(=O)C2CC(=O)N(C(C)C)C2)c1 (stereo not given) | inactive
COc1cccc(N(CC(=O)NCCSc2ccccn2)S(C)(=O)=O)c1 | inactive
CCCN(CC1CC1)C(=O)COC(=O)c1ccc(C)cc1O | inactive
O=[N+]([O-])c1cccc(S(=O)(=O)NCc2ccccn2)c1 | inactive
COC(=O)c1ccc(NC(=S)NN2CCOCC2)cc1 | inactive
Cn1cnc([N+](=O)[O-])c1Sc1n[nH]c(N)n1 | inactive
Cc1cc(-c2ccc(C)c(S(=O)(=O)NC(C)Cc3ccco3)c2)on1 (stereo not given) | inactive
COc1ccc(C2CC(=O)Nc3c2c(=O)nc2c(C)cccn32)cc1OC (stereo not given) | inactive
COC(=O)c1c(NC(=O)c2ccccc2F)sc2c1C(C(=O)OC)CC2 (stereo not given) | 11.6 µM (active)
CC/C(=N\NC(=O)c1c(C)nc2ccccn12)c1ccc(Cl)cc1 | inactive
Cn1c(=O)n(C)c2cc(S(=O)(=O)Nc3ccc(F)cc3)ccc21 | 20.6 µM (active)
Cc1cc(C(=O)N/N=C/c2ccc(N3CCOCC3)cc2)c(C)o1 | inactive
CCOC(=O)C(NC(C)=O)C(=O)Nc1ccc(OC)cc1 (stereo not given) | inactive
Cc1ccc(C)c(Cn2c(=O)n(CCC(=O)NCc3ccc4c(c3)OCO4)c(=O)c3sccc32)c1 | inactive
COc1ccc(C2CC(=O)c3c(O)cc(OC4OC(COC5OC(C)C(O)C(O)C5O)C(O)C(O)C4O)cc3O2)cc1O (stereo not given) | inactive
Cc1cc(S(=O)(=O)NCc2ccccn2)c(Cl)cc1Cl | inactive
O=C1C2N=NN(CC(=O)N3N=C(c4cccc5ccccc45)CC3c3ccccc3)C2C(=O)N1c1ccccc1 (stereo not given) | 29.1 µM (active)
O=C1NC(Cc2ccccc2)c2nc3ccc(Br)cc3c(=O)n2-c2cc3ccccc3cc21 (stereo not given) | 7.31 µM (active)
CCC(C(=O)NCCC(C)C)N(Cc1ccccc1Cl)C(=O)c1snc(C(N)=O)c1N (stereo not given) | inactive
COc1ccc(NC(=O)CCCNC(=O)Cn2cnc3sc4c(c3c2=O)CCCC4)cc1OC | inactive

Compound | Potency
OCCNc1ncnc2oc(-c3ccco3)c(-c3ccco3)c12 | 20 µM (active)
O=C(CCn1nnc2ccccc21)OCC(=O)c1ccc([N+](=O)[O-])cc1 | inactive
CCc1ccc(NC(=O)Cn2c(=O)n(CCC(=O)NCc3ccc4c(c3)OCO4)c(=O)c3ccccc32)cc1 | 9.2 µM (active)
CSc1ccc(CN2CCC2(C)C(=O)Nc2ccc(C)c(O)c2)cc1 (stereo not given) | 18.4 µM (active)
COc1ccc(CCN2C(=O)c3[nH]nc(-c4ccccc4O)c3C2c2ccc(C)cc2)cc1OC (stereo not given) | 18.4 µM (active)
Cc1ccc(-c2noc(-c3nnn(-c4cccc(C(F)(F)F)c4)c3N)n2)cc1 | inactive
O=C(NCCN1CCOCC1)[C@H](Cc1ccccc1)N1C(=O)c2ccccc2C1=O | inactive
C=CC(C1=CC(=O)C=CC1=O)c1ccc(O)cc1 (stereo not given) | 1.84 µM (active)
OCC(O)C1OCOC(C(O)CO)C1O (stereo not given) | inactive
Cc1nnc(SCC(=O)N(C(C)C)C(C)C)nc1C | inactive
Brc1ccc(CSc2ccc(-c3ccco3)nn2)cc1 | inactive
Cn1c(=NC(=O)c2ccc3c(c2)OCCO3)sc2cc(S(C)(=O)=O)ccc21 | inactive
Cc1cc(S(=O)(=O)N2CCOCC2)ccc1OCC(=O)N1CCOCC1 | inactive
COc1ccccc1CCNC(=O)c1cnccn1 | inactive
CCOC(=O)C1(Cc2ccccc2C)CCCN(C(=O)CN2C(=O)CSC2=O)C1 (stereo not given) | inactive
O=C(CN1C(=O)NC2(CCc3ccccc32)C1=O)NC1CCCCC1 (stereo not given) | inactive
N#CC1=C(N)Oc2cc(N)ccc2C1c1ccccc1 (stereo not given) | 18.4 µM (active)
O=C(Nc1ccc([N+](=O)[O-])cc1)c1cnn2c1NC(=C1CC1)C=C2C(F)F | inactive
Cc1cc(C(=O)COC(=O)CNC(=O)c2ccc(F)cc2)c(C)n1Cc1ccco1 | inactive
C[N+]1(CC(O)COc2ccccc2)CCN(C(=O)c2ccc([N+](=O)[O-])cc2)CC1 (stereo not given) | inactive
CCOc1ccc(NC(=S)N2CCCCCC2)cc1 | inactive
Cc1c(C(=O)N/N=C/c2ccccc2)[nH]c2c([N+](=O)[O-])cccc12 | 0.92 µM (active)

Compound | Potency
CCOC(=O)COc1cc(O)c2c(=O)cc(-c3ccccc3)oc2c1 | inactive
COc1ccccc1NC(=O)C1=C(C)Nc2ncnn2C1c1ccc(C)o1 (stereo not given) | inactive
O=C(CSCC(=O)Nc1cccc([N+](=O)[O-])c1)Nc1ccccc1 | inactive
O=C(c1cc(COc2c(F)cccc2F)on1)N1CCSCC1 | inactive
COc1cccc(/C=N/NC(=O)c2[nH]nc3c2CCc2ccccc2-3)c1O | 2.91 µM (active)
COc1ccc(C(=O)CSc2n[nH]c(N)n2)cc1 | inactive
Cc1ccc(Cn2c(=O)n(-c3ccc(C)cc3)c(=O)c3c2c2cc(C)ccc2n3C)cc1 | inactive
O=C(COC(=O)c1cccc(Cl)c1)NC(=O)NCc1ccccc1 | inactive
COc1cccc(NC(=O)C2(C)CCN2Cc2ccccc2Cl)c1 (stereo not given) | 25.9 µM (active)
CCNC(=O)C1(C)CCCN1C(=O)c1ccc(N(C)C)cc1 (stereo not given) | inactive
O=C(Nc1ncccc1O)c1ccc(S(=O)(=O)N2CCCC2)cc1 | 18.4 µM (active)
Cc1cc(C)cc(N(CCC#N)C(=O)CN2C(=O)NC3(CCCC3)C2=O)c1 | inactive
Cc1c(NC(=O)Nc2cccc([N+](=O)[O-])c2)c(=O)n(-c2ccccc2)n1C | inactive
Cc1ccc(S(=O)(=O)NC(C(=O)N2CCOCCOCCOCCOCC2)c2ccccc2)cc1 (stereo not given) | inactive
COc1nc(OC)nc(N(C)CCO)n1 | inactive
CC(=O)Nc1ccc(S(=O)(=O)N(C)c2ccc(OCC(=O)OCC(=O)N3CCCCC3)cc2)cc1 | inactive
CCCCC(=O)N/N=C(\C)CC(=O)Nc1cc(Cl)ccc1OC | inactive
COc1ccc2c(c1)NC(=O)C2CC(=O)N1CCOc2c(cc(-c3cnc4ccccc4c3)cc2OC)C1 (stereo not given) | 18.4 µM (active)
O=C(O)c1ccccc1Cc1ccc(F)c2ccccc12 | inactive
COc1ccc2c(c1)OC(O)(C(F)(F)C(F)F)CC2=O (stereo not given) | 23.1 µM (active)
COc1ccc(CN2CCOC2=O)cc1OC | inactive
CN(C)C1CN(Cc2cn(Cc3ccccc3)nn2)S(=O)(=O)C1 (stereo not given) | inactive
